# According to PubChem BioAssay AID1814 (Broad Institute, 2009):
# The campaign covered roughly 300,000 compounds. About 22,000 (7.3%) were called active. Not shown: some 2% with an inconclusive outcome. This is one part of a sample in which actives are shown more often than they occur. Cut-off read from the data, not from the text of the source: active = activity score below about -60%; inconclusive = mostly about -28% to -61%; inactive = positive scores.
# Assay: Activators via SNCA 5'UTR binding, MLPCN (AID 1814)
# Details: alpha-synuclein 5'UTR reporter, activators screen; hits give low values; tested at 7.5 µM
row,Structure (SMILES),activity score
1,CCOc1ccc(-c2cc(C)[n+](CCN(CC)CC)c(-c3ccc(OCC)cc3)c2)cc1,95.2% (inactive)
2,O=C(Nc1cccc2ccccc12)N1CCC2(CC1)OCCO2,-71.1% (active)
3,COc1cccc(-c2nc3ccc(N4CCN(C)CC4)cc3[nH]2)c1,68.9% (inactive)
4,CCCCCn1c(=O)c(C(=O)Nc2c(C)n(C)n(-c3ccccc3)c2=O)c(O)c2ccccc21,-108% (active)
5,CC(C)(C)c1ccc(OC(=O)N2CCCCC2)cc1,-192% (active)
6,c1cc2c(cc1[C@H]1OC[C@H]3[C@@H]1CO[C@@H]3c1ccc3c(c1)OCO3)OCO2,72.8% (inactive)
7,O=Cc1cn(Cc2ccc(F)cc2Cl)c2ccccc12,61.1% (inactive)
8,Cc1nc2ccc(N3CCN(C)CC3)cc2nc1C,-72% (active)
9,CN(C)CC1Oc2ccccc2OC1(O)c1ccccc1 (stereo not given),-101% (active)
10,CN(C)C(=O)Oc1ccc2c(c1)O/C(=C\c1ccccc1)C2=O,-101% (active)
11,c1ccc2sc(C3CCCNC3)nc2c1 (stereo not given),-63% (active)
12,C/C(=N/O)c1ccc2ccc3ccccc3c2c1,-104% (active)
13,O=C1NC(=O)N(CCc2ccc(F)cc2)C(=O)/C1=C/C=C/c1ccccc1,-115% (active)
14,N#CC1=C(N)Oc2c(c(=O)oc3ccccc23)C1c1ccccc1OC(=O)c1cccs1 (stereo not given),-63% (active)
15,CCCCCCCCCCCCn1ccc(=N)cc1,104% (inactive)
